Laboratory results: PubChem BioAssay AID1416 (The Scripps Research Institute Molecular Screening Center, 2008)
Hit rate of the full screen: of about 220,000 compounds, about 370 (0.17%) were called active. Only a selection was taken, and actives are over-represented in it overall. A number with no mark means an inactive call.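 How the source made its calls: active means inhibition above the mean inhibition of all tested compounds plus 3 SD, set separately per screening campaign (cut at about 2.9% in these data); inactive means the rest.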

target: Eukaryotic translation initiation factor 2-alpha kinase 3 (Homo sapiens) (UniProt Q9NZJ5); experiment: SEAP translation reporter rise after PERK-DD activation – CHO PERK-DD cells, SEAP luminescence, HTS, PERK inhibitor project, primary screen (AID 1416); conditions: CHO PERK-DD fusion, at 5.6 µM, stronger effect = higher value;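 further: PERK kinase domain activated by AP20187 dimerizer at 100 nM; 0% = DMSO with dimerizer and 100% = rapamycin at 8.4 µM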
Sequence (Q9NZJ5 whole entry, looked up, the tested form may be a part): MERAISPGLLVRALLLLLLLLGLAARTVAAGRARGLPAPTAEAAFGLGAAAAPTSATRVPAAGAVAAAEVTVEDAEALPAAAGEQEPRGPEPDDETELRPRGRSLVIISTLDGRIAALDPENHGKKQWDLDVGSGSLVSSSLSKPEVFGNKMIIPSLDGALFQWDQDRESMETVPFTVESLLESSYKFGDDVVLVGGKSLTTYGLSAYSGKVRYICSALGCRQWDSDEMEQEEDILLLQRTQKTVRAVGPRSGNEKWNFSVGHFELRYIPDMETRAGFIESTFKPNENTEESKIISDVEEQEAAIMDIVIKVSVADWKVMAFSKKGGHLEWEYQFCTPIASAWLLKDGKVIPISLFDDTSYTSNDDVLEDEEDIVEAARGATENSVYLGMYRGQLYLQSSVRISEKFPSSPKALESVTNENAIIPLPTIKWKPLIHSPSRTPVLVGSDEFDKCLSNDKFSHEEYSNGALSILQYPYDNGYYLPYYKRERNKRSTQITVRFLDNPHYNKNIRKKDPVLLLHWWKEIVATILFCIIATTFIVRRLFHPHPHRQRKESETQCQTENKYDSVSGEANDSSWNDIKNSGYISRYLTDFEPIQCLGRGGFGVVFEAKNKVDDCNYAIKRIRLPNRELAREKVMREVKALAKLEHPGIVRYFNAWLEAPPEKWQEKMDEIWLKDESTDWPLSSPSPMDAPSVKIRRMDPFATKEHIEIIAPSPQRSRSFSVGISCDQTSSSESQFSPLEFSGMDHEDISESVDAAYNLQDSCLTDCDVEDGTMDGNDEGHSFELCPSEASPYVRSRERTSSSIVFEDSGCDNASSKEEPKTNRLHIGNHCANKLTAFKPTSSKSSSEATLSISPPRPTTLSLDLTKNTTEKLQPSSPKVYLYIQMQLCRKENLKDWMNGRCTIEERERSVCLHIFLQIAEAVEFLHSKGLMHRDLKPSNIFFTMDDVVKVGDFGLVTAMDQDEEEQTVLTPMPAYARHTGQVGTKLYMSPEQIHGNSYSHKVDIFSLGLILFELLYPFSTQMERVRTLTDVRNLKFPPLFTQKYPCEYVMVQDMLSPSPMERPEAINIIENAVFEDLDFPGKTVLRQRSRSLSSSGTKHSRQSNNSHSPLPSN

Row | SMILES | inhibition
1 | N#Cc1c(NCCO)ccc([N+](=O)[O-])c1NCCO | 3.54% (active)
2 | CSc1sc(C(=O)NC(=O)NCc2cccnc2)c(C)c1-c1ccon1 | -0.78%
3 | CC1CC(=S)Nc2ccccc2N1Cc1ccccc1 (centres undefined) | 0.04%
4 | COCc1c(C(=O)N/N=C/C2CC=CCC2)nnn1-c1nonc1N (centres undefined) | 0.44%
5 | O=C1C(Cc2ccc(O)cc2)NC(=S)N1Cc1ccccc1 (centres undefined) | 3.13% (active)
6 | CCN1CCN(C(=O)CCN2C(=O)c3ccccc3C2=O)CC1 | 1.42%
7 | CCN(CC)CCNc1ccc(Cl)cc1[N+](=O)[O-] | -0.09%
8 | O=C(Nc1ccccc1)OCc1cc(-c2ccc(Cl)cc2)on1 | 3.15% (active)
9 | CCOc1ccc(S(=O)(=O)Nc2nccs2)cc1 | 1.47%
10 | Cc1ccc(N2C(=O)C(Cc3ccccc3)NC2=S)cc1 (centres undefined) | -0.27%
11 | CCOC(=O)Cc1cc(=O)[nH]c(=O)[nH]1 | 1.51%
12 | O=C(NNC(=O)C1CCN(c2ncccn2)CC1)c1ccccc1 | 1.78%
13 | C=C(C)CSc1nnc(-c2ccc(C)cc2)n1N | 0.46%
14 | Cc1nn(-c2ccccc2)c(-n2cccc2)c1C(=O)O | 0.88%
15 | O=C(O)COc1nsnc1N1CCOCC1 | 2.98% (active)
16 | CCc1cc(CNC(=O)CC2C(=O)NCCN2CC2CCCCC2)on1 (centres undefined) | -0.53%
17 | CN(C)C(=O)c1cc(Br)ccc1Cl | 2.54%
18 | COC(=O)c1cc2n(n1)CCCNC2=O | 0.06%
19 | CC(=O)Nc1cccc(/C(C)=N/NC(=O)c2c(-c3ccccc3Cl)noc2C)c1 | -0.07%
20 | CC(=O)C1(C)N(O)C(C)(C)C(c2cccs2)=[N+]1[O-] (centres undefined) | 0.19%
21 | Cc1c(C=O)n(C)n(-c2ccccc2)c1=O | 0.28%
22 | CCOC(=O)c1ccc(COC(=O)CCc2nc(-c3ccccc3)c(-c3ccccc3)o2)cc1 | -0.32%
23 | O=[N+]([O-])c1ccc(NCCCO)c(C(F)(F)F)c1 | 0.52%
24 | CCN(CCCNC(=O)C1CCN(S(=O)(=O)c2cnc[nH]2)CC1)c1ccccc1 | -0.73%
